These results are taken from PubChem BioAssay AID1671202 (University of Kansas High Throughput Screening Laboratory, 2021).

Where “and” joins values, the source holds several entries; their conditions need not be identical. Equal entries are not always repeated. The whole screen tested about 190,000 compounds, of which about 6,900 (3.6%) were called active. The entries come from a sample that favours actives as a whole. A number with no mark means an inactive call. Cut-off read from the data, not from the text of the source: active = inhibition above about 50%; inactive = the rest.

Sequence of Huntingtin (Homo sapiens) (P42858 whole entry, looked up, stated change not applied): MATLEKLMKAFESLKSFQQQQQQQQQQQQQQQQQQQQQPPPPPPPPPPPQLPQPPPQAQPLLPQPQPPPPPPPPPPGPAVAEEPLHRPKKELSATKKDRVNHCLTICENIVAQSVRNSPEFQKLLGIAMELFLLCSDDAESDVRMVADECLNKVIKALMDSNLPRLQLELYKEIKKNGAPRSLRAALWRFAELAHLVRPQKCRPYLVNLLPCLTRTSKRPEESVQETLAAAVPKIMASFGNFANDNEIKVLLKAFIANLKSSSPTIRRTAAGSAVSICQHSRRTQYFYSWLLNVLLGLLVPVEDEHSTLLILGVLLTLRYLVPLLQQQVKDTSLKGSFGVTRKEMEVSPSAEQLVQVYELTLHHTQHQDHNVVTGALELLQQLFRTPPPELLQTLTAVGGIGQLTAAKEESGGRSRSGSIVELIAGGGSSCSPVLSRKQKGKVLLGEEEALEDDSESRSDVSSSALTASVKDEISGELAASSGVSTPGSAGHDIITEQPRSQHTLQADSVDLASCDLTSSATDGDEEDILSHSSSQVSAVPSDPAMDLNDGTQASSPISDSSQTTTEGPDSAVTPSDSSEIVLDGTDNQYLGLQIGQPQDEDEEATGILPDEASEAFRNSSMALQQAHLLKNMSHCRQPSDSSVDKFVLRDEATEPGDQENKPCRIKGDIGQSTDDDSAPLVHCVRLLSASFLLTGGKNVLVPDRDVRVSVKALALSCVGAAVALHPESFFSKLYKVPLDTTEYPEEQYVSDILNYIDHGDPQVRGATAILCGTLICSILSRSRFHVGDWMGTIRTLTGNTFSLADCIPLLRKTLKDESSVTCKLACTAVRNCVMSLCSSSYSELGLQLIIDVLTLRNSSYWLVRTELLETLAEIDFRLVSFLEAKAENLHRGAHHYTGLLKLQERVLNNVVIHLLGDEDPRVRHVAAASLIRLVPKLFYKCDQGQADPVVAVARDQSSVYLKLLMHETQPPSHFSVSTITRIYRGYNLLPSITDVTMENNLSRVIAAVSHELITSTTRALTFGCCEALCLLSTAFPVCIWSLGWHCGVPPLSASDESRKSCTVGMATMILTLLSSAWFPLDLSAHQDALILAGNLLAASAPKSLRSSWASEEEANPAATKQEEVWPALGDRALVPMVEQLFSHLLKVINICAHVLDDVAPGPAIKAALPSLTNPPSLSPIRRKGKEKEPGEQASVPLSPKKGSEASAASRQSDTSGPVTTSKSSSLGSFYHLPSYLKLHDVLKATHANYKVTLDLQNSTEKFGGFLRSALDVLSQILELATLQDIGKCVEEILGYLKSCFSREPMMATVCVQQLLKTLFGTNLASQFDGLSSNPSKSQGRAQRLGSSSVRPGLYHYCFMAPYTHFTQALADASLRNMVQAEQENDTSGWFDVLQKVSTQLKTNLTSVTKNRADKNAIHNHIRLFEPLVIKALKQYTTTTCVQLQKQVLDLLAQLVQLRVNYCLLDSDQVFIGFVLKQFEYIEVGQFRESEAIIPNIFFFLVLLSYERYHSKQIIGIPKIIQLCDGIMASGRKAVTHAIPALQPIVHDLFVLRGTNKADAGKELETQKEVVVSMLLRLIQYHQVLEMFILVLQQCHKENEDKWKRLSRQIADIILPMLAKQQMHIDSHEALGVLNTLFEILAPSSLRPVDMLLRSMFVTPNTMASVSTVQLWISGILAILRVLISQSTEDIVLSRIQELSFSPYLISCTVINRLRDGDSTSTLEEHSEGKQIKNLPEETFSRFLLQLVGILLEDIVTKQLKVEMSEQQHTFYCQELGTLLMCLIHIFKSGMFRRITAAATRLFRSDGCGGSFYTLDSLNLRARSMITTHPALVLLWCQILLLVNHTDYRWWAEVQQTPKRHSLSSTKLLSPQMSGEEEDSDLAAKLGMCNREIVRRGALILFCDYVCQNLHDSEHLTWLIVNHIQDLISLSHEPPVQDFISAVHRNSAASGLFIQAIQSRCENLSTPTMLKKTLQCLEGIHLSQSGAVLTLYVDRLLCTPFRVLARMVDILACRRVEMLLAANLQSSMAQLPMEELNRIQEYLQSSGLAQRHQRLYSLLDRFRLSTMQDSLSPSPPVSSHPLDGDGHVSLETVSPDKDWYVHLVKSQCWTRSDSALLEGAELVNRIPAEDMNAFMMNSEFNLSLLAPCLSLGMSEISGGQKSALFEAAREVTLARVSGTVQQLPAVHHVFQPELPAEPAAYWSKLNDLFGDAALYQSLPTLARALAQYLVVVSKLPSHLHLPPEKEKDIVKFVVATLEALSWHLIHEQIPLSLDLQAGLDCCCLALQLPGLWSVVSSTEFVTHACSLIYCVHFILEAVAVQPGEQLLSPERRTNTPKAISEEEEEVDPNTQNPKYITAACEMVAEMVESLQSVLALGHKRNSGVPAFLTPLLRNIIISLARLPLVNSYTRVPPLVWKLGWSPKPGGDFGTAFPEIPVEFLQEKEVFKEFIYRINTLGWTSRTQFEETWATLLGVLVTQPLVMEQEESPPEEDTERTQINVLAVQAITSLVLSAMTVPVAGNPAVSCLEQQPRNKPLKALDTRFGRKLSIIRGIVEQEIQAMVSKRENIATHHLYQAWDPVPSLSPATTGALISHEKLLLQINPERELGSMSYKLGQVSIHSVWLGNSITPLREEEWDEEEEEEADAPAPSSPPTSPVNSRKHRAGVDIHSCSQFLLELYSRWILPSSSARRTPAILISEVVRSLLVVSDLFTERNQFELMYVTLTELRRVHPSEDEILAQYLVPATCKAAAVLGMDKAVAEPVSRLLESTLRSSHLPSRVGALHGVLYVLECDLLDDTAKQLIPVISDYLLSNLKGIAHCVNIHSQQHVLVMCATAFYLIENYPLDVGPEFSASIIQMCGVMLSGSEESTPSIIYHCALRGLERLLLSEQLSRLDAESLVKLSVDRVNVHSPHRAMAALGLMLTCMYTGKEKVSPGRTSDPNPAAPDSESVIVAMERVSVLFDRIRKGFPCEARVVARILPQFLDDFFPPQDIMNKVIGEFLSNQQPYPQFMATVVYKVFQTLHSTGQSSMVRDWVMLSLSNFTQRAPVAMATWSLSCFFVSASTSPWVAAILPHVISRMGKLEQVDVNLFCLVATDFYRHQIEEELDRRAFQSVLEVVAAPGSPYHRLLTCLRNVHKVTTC

The assay addresses Huntingtin (Homo sapiens) (UniProt P42858). Put plainly: mutant huntingtin-calmodulin interaction inhibitors – biochemical, AlphaScreen, primary screen (AID 1671202).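 Note: 0% = both proteins with DMSO and 100% = one protein alone.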 The settings on record: AlphaScreen His-mHTT/GST-CaM binding, luminescence; at 15 µM, active compounds read high. For orientation: In Alpha technology, singlet oxygen from a donor bead excites a nearby acceptor bead.
Turning to `CCCNc1cc(N2CCCC(CCC(=O)Nc3ccc4c(c3)OCCO4)C2)ncn1` (stereo not given), the inhibition (in general, the relative decrease from the control value, in per cent) was 62.5% (active).
Under `COc1ccc(CC(=O)Nc2c3c(nc4c2CCC4)CCCC3)cc1OC` stands 2%.
Take `COc1ccc(-c2nnc(N3CCC(C(=O)NC4CCCCC4)CC3)o2)cc1`: the inhibition is 7.1%.
As to `CC(NC(=O)C1CCN(c2nccn3nc(-c4cccs4)cc23)CC1)c1ccccc1` (stereo not given), the inhibition was 59.4% (active).
In the case of `CCc1ccc(S(=O)(=O)N=C2C=C(Nc3ccc(OC)cc3)C(=O)c3ccccc32)cc1`, the inhibition was 91% (active).
Turning to `Cc1cccc(-n2nc3c(c2NC(=O)c2ccc(Br)o2)CSC3)c1C`, the inhibition was 24%.
Consider `Cc1cccc(NC(c2cccc(F)c2)c2ccc3ccc(C)nc3c2O)n1` (stereo not given), for which the inhibition was 76% (active).
As to `N#Cc1ccc(C(=O)N2CCCC(c3ccnc(Nc4ccccc4)n3)C2)cc1` (stereo not given), the inhibition was -5.02%.
With `CC(C)c1ccc(N2CC(C(=O)N(C)Cc3ccccc3)CC2=O)cc1` (stereo not given) the figure was 56.5% (active).
For the molecule `Cc1ccc2c(c1)C(=O)NC1(CCN(C(=O)c3ccc(C(F)(F)F)cc3)CC1)N2C`, the inhibition was 4.4%.
Under `COc1cccc(-c2noc(C3CCCN3C(=O)Nc3ccc4c(c3)OCCO4)n2)c1` (stereo not given) stands 13.9%; under `COc1cccc(C2CC(c3cc(Br)ccc3F)n3nnnc3N2)c1` (stereo not given), 4.06%.
Regarding `O=C1CC[C@H](O)CCN1[C@H](CSc1ccc(Br)cc1)Cc1ccccc1`, the inhibition was 24.2%.
As to `O=C(Cc1nnc(-c2cccc(F)c2)o1)N1CCOCC1`, the inhibition was -5.8%.
Under `CCOc1ccc(C2CC(c3ccc(Cl)cc3)Nc3nnnn32)cc1OC` (stereo not given) stands 38%.
As to `COc1ccc(C(=O)N2CCc3cc(OC)c(OC)cc3C2c2ccccc2)cc1OC` (stereo not given), the inhibition is 83.2% (active).
Regarding `C(=C\c1ccccc1)/CN1CCN(CC2CCCCC2)CC1`, the inhibition was 3.7%.
On to `CCCc1cc(=O)[nH]c(SCC(=O)Nc2cc(C(F)(F)F)ccc2Cl)n1`, for which the inhibition is -6.6%.
With `O=C(CSc1nnc(NC(=O)c2ccc(Cl)c(Cl)c2)s1)NCc1ccco1` the figure was -5.3%; with `COc1cc(OC)cc(C(=O)N2CCc3c(c(C(=O)NCc4cccc(C)c4)nn3C)C2)c1`, 40.8%.
With `O=C(Nc1cc(Cl)ccc1O)c1nn2c(c1Cl)NC(c1cccs1)CC2C(F)(F)F` (stereo not given) the figure was 90% (active); with `O=C(O)c1ccccc1C(=O)Nc1cccc2cccnc12`, 4%.
Consider `CCCCOc1ccc(NC(=O)N(Cc2ccccn2)Cc2ccco2)cc1`, for which the inhibition is -0.5%.
As for `Cc1ccc(NC(=O)c2ccc(Cl)c(Cl)c2)nc1`, the inhibition was -13.9% and -7%.
As to `Cc1cc2[nH]c(C(=O)Nc3ccccc3F)c(CN3CCOCC3)c2s1`, the inhibition is 23%.
Regarding `CC1CC(C)CN(CC(O)COc2ccc(C34CC5CC(CC(C5)C3)C4)cc2)C1` (stereo not given), the inhibition is 65.1% (active).
Take `Oc1c(C(Nc2ccccn2)c2ccncc2)ccc2cccnc12` (stereo not given): the inhibition was 100% (active).
As for `CN(C)c1ccc(CNCC23CC4CC(C2)CC(c2ccccc2)(C4)C3)cc1`, the inhibition was 100% (active).
Turning to `Cc1cccc(NS(=O)(=O)c2ccc3[nH]c4c(c3c2)CCCC4)c1`, the inhibition is 98.9% (active).
With `Cc1cccc(NC(=O)c2cc3c(CO)cnc(C)c3oc2=Nc2ccc(Cl)cc2)c1`, the inhibition was -1%.
As for `Cc1ccc(NC(=O)CN2C(=O)C(c3ccc(Cl)cc3)=NC2(C)C)cc1`, the inhibition was -11.7%.
For `CCOC(=O)C1CCN(C(=O)CCN2C(=O)c3ccccc3S2(=O)=O)CC1`, the inhibition is -1.8%.
Under `COc1ccc(Cl)cc1C(=O)N1CCn2c(C)nnc2C1` stands -9.2%; under `O=C(NC(C(=O)N1CCCCC1)C12CC3CC(CC(C3)C1)C2)c1ccc(F)cc1` (stereo not given), 2.5%.
For `COc1ccccc1C(=O)N1CCc2c(nc3cc(-c4ccccc4Cl)[nH]n3c2=O)C1`, the inhibition was 63.9% (active).
Turning to `Cc1ccc2nc(C(=O)NCc3cc(F)ccc3F)cn2c1`, the inhibition is -9%.
On to `Nc1ncnc(NCc2cccc(Cl)c2)c1[N+](=O)[O-]`, for which the inhibition was 3%.
Consider `CCOc1ccccc1/C=C1\N=C(c2ccc([N+](=O)[O-])cc2Cl)OC1=O`, for which the inhibition is -1%.
Regarding `Cc1ccc(CNC(=O)c2cccc(N3CCNC(c4ccccc4)C3)n2)cc1` (stereo not given), the inhibition is 57.7% (active).
Consider `CCOc1ccc(/C=C2/N=C(c3ccc(Cl)cc3)OC2=O)cc1OCC`, for which the inhibition is -5%.
Consider `COc1ccccc1NC(=O)c1cc(S(=O)(=O)NCc2ccccc2Cl)ccc1F`, for which the inhibition is -3%.
On to `Cc1ccc(C(=O)N2CCC(CCNS(=O)(=O)c3ccccc3F)CC2)cc1`, for which the inhibition is 39.1%.
Regarding `COc1ccc(Br)cc1C(=O)Nc1cc2cccc([N+](=O)[O-])c2oc1=O`, the inhibition was -7%.
Regarding `CC(=O)Nc1ccc(S(=O)(=O)N2CCN(c3ccc(-c4ccccn4)nn3)CC2)cc1`, the inhibition is 74.1% (active).
For `O=C(NCc1[nH]nc2ccccc12)c1ccc(Br)o1`, the inhibition is -1.8%.
As to `CCCCCCOc1ccc(NC(=O)CC2SC(=N)NC2=O)cc1` (stereo not given), the inhibition is 1%.
Under `COc1ccc(N2C(=O)C3CCCN3C2c2cc(OC)c(OC)cc2OC)cc1` (stereo not given) stands -4.26%; under `CCCNC(=O)c1cn(-c2ccc(C)cc2)nn1`, -7.1%; under `CC(C)c1ccc(C2N3CC4(C)CN2CC(C)(C3)C4O)cc1` (stereo not given), -5% and 3.2%.
On to `O=C1CSC(c2cccc([N+](=O)[O-])c2)N1c1cc(Cl)ccc1O` (stereo not given), for which the inhibition is 8%.
As to `O=C(c1cccc2c1CCN2C(=O)C1CC1)N1CCOCC1`, the inhibition was -4.9%.
With `O=C(Cn1ncn2nc(-c3ccc(Cl)cc3)cc2c1=O)Nc1ccccc1C(F)(F)F`, the inhibition is -7.9%.
Consider `Cc1ccc(S(=O)(=O)N2CCCC(C)(C(=O)NCc3ccccc3C)C2)cc1` (stereo not given), for which the inhibition was 13%.
With `O=C1CC(c2ccccc2)=NN1c1ccc([N+](=O)[O-])cc1`, the inhibition was 91% (active).
Under `CCC(CC)NC(=O)C1CCc2nc(N3CCN(C(C)=O)CC3)sc2C1` (stereo not given) stands 11.6%; under `COCCNC(=O)c1cn2cc(C)ccc2n1`, -7.5%.
With `CCC(=O)Nc1ccc(S(=O)(=O)N2CCN(C)c3ccccc32)cc1`, the inhibition is -1.8%.
As to `COc1ccc(C=C2Oc3c(ccc(OC(=O)N4CCOCC4)c3C)C2=O)cc1OC`, the inhibition was 1.6%.
As to `COc1ccccc1CNC(=O)C1CCN(c2cncnc2N2CCN(C)CC2)CC1`, the inhibition was 5.19%.
As for `Oc1ccc(Nc2nc(-c3ccc(Cl)cc3Cl)nc3ccccc23)cc1`, the inhibition is 37.4%.
Regarding `COc1ccc(-c2cc(C(F)(F)F)n3nc(C(=O)N4CCC(C)CC4)cc3n2)cc1OC`, the inhibition is 4%.
Consider `COc1ccccc1/C=C/CN1CCN(C)CC1`, for which the inhibition is -4.8%.
With `CC(C)NC(=O)N1CCCC(c2cccc(C(=O)N3CCN(c4ccccc4)CC3)c2)C1` (stereo not given) the figure was 51.8% (active).
As to `CC(=O)N1CCc2[nH]c3ccc(C(=O)NCCc4ccccn4)cc3c2C1`, the inhibition was 58.7% (active).
On to `N#C/C(=C\c1cccs1)c1nc(-c2ccc3c(c2)OCO3)cs1`, for which the inhibition was -4.4%.
Under `O=c1cc(-c2ccccc2)sc2ccc(Cl)cc12` stands 7%.
On to `COc1ccc(S(=O)(=O)N2CCC(C(=O)N3CCOCC3)CC2)cc1OC`, for which the inhibition is -0.7%.
Regarding `CCOc1ccccc1C(=O)NCc1ccc2c(c1)cc(C)n2C`, the inhibition was 38.2%.
For the molecule `O=[N+]([O-])c1ccc(N2CCN(CC3CC4C=CC3C4)CC2)cc1` (stereo not given), the inhibition is 19.4%.
With `Cc1ccc(C2NC(=O)c3c(sc4c3CCCC4)N2)c(O)c1` (stereo not given) the figure was 78% (active); with `Cc1cc(N2N=NC3C(=O)N(c4ccc(F)cc4)C(=O)C32)ccc1Br` (stereo not given), -11.3%; with `CC(C)(C)NC(=O)N1CCC(CNS(=O)(=O)c2ccc(Br)s2)CC1`, -7.3%.
`O=C(CCc1ccccc1)NCc1cccnc1-c1ccccc1`: the inhibition is -6.5%.
Turning to `COc1ccc(/C=C2\SC(=O)N(CN3CCOCC3)C2=O)cc1`, the inhibition is -4%.
In the case of `COCCNC(=O)C1Cc2ccccc2N2CCN(c3ccccc3)CC12` (stereo not given), the inhibition is 11.4%.
`COc1ccc(C=C2Oc3c(ccc(O)c3CN3CCN(C)CC3)C2=O)cc1OC`: the inhibition was 6.2%.
As to `O=C(NC1CC2CC1N(C(=O)c1cccc(C(F)(F)F)c1)C2)c1cccs1` (stereo not given), the inhibition was 0.72%.
As for `CCC(NC(C)=O)c1cccc(Br)c1` (stereo not given), the inhibition is -3.8%.
Consider `O=c1[nH]c2ccc(S(=O)(=O)Nc3ccc(OC(F)(F)F)cc3)cc2o1`, for which the inhibition was 0%.
As to `O=C(c1ccco1)N1CCCC(c2nncn2-c2ccccc2)C1` (stereo not given), the inhibition was 8.27%.
Under `Brc1ccc2c(c1)CCCN2` stands 10%.
With `Cc1cccc(NC(=O)c2nc(-c3cccc(F)c3)n3c2CCCCC3)n1`, the inhibition was 43.6%.
With `COc1cccc(-c2nc(C3CCN(S(=O)(=O)c4cccc(Cl)c4C)CC3)no2)c1` the figure was -1.63%; with `CCS(=O)(=O)NCC1CCC(C(=O)Nc2ccccc2C)CC1` (stereo not given), -10.6%.
With `CCOc1ccc(-c2nnc(Nc3ccc(C(N)=O)cc3)c3ccccc23)cc1`, the inhibition is 6%.
As to `CC(C)C(=O)Nc1ccc(N2CCCN(C(=O)C3CC3)CC2)nc1`, the inhibition is -1%.
Regarding `Cc1cccc2nnc(N3CCC(C(=O)Nc4ccc(Cl)cc4)CC3)n12`, the inhibition was 3.32%.
`N=C1S/C(=C\c2ccc(-c3ccccc3[N+](=O)[O-])o2)C(=O)N1c1ccc2c(c1)OCO2`: the inhibition is 26%.
With `CCN1CCN(C(=O)c2c(C(C)C)nn(-c3cccc(Cl)c3)c2C(C)C)CC1`, the inhibition was 32.9%.
Consider `COc1ccc(CNC(=O)CN(c2ccc(I)cc2)S(C)(=O)=O)cc1`, for which the inhibition is -4.2%.
With `CCN(CC)S(=O)(=O)N(CC(=O)NC(C)(C)C)Cc1ccc(F)cc1`, the inhibition is -4%.
For the molecule `CCOc1ccccc1NC(=O)N1CCC2(CC1)c1cccn1-c1ccc(C)cc1N2CC`, the inhibition is 50.5% (active).
Under `CN(C)C(=O)CSc1nnc(N)s1` stands -4.07%; under `COc1ccc(CCCN)cc1OC`, -2.8%; under `COc1cccc(-c2nc(C3CCN(S(=O)(=O)c4ccccc4F)CC3)no2)c1`, -3.26%.
